Drawing on the antibiotic and cytotoxicity screens of Wong et al. (2023), this text covers cytotoxicity call for 66 compounds.

Out of some 39,000 compounds screened, about 3,300 (8.5%) were called active. Shown is part of a subset that was picked to be rich in actives.

This test deals with HepG2. As to the kind of experiment: cytotoxicity call (relative viability < 0.9). The note with it: 10 µM.
On to `Cc1noc(C)c1NC(=O)Nc1cccc2c1O[C@H](CN(C)S(=O)(=O)c1cn(C)cn1)[C@@H](C)CN([C@H](C)CO)C2=O`, for which the cytotoxicity call was “inactive”.

Turning to `C[C@@H]1CN([C@@H](C)CO)C(=O)c2cc(NS(=O)(=O)c3cccs3)ccc2O[C@@H](C)CCCCO[C@H]1CN(C)Cc1ccc(C(F)(F)F)cc1`, the cytotoxicity call was “inactive”.

As to `C[C@@H]1CN([C@H](C)CO)C(=O)c2cc(NS(=O)(=O)c3ccc(Cl)cc3)ccc2O[C@H]1CN(C)Cc1ccc(Cl)c(Cl)c1`, the cytotoxicity call was “inactive”.

For `COc1ccc(CN(C)C[C@@H]2OCCCC[C@@H](C)Oc3ccc(NS(=O)(=O)c4ccc(OC)cc4)cc3C(=O)N([C@H](C)CO)C[C@H]2C)cc1`, the cytotoxicity call is “inactive”.

In the case of `C/C=C(\C(C)=N\O)c1ccccc1`, the cytotoxicity call is “inactive”.

Turning to `C[C@@H]1CN([C@H](C)CO)S(=O)(=O)c2ccc(-c3cncnc3)cc2O[C@@H]1CN(C)C(=O)Cc1cccnc1`, the cytotoxicity call is “inactive”.

Consider `C=CC(C)(O)CCC=C(C)CCC=C(C)C` (configuration not stated), for which the cytotoxicity call was “active”.

Take `CN1C(=O)c2cc(NC(=O)c3cscn3)ccc2OC[C@@H]2O[C@H](CC(=O)N3CCOCC3)CC[C@H]21`: the cytotoxicity call is “inactive”.

For the compound `COC(=O)N/N=C/c1ccc([N+](=O)[O-])o1`, the cytotoxicity call is “inactive”.

Consider `C[C@H](CO)N1C[C@H](C)[C@H](CN(C)CC2CCCCC2)Oc2ccc(NC(=O)Nc3ccc(F)cc3)cc2C1=O`, for which the cytotoxicity call was “inactive”.

For `C[C@@H]1CN([C@H](C)CO)C(=O)c2cccc(N(C)C)c2O[C@H]1CN(C)S(C)(=O)=O`, the cytotoxicity call is “inactive”.

For `C[C@@H]1CN([C@H](C)CO)C(=O)Cc2cc(NS(=O)(=O)c3ccc(F)cc3)ccc2O[C@H]1CN(C)Cc1ccc(-c2ccccc2)cc1`, the cytotoxicity call is “active”.

Turning to `C[C@H]1CN([C@@H](C)CO)C(=O)c2cccc(NC(=O)c3nc4ccccc4s3)c2O[C@@H]1CN(C)C(=O)Nc1ccc(C(F)(F)F)cc1`, the cytotoxicity call was “inactive”.

Consider `CC(Cc1ccc(O)c(O)c1)(NN)C(=O)O` (configuration not stated), for which the cytotoxicity call is “active”.

As for `C[C@@H]1CN([C@H](C)CO)C(=O)c2cc(NS(=O)(=O)c3ccc(F)cc3)ccc2O[C@@H]1CN(C)CC1CC1`, the cytotoxicity call is “inactive”.

`C[C@H](CO)N1C[C@H](C)[C@@H](CN(C)S(=O)(=O)c2cn(C)cn2)Oc2ncc(C3=CCCC3)cc2C1=O`: the cytotoxicity call was “inactive”.

As for `Cc1cc(C(=O)Nc2cccc3c2O[C@H](CN(C)C(=O)Nc2c(C)noc2C)[C@H](C)CN([C@H](C)CO)C3=O)n(C)n1`, the cytotoxicity call is “inactive”.

Consider `C=CC[C@H](CC(=O)N(CCO)Cc1ccccc1)C(=O)N[C@H](COC(=O)[C@@H](CC=C)CC(=O)OC(C)(C)C)Cc1c[nH]c2ccccc12`, for which the cytotoxicity call was “inactive”.

For the compound `C[C@H]1CN([C@@H](C)CO)C(=O)c2cccc(NS(=O)(=O)c3cn(C)cn3)c2O[C@@H]1CN(C)C(=O)Nc1ccc(F)cc1`, the cytotoxicity call is “inactive”.

With `C[C@@H]1CN([C@@H](C)CO)C(=O)Cc2cc(NC(=O)Nc3cccc4ccccc34)ccc2O[C@@H]1CN(C)C(=O)Nc1cccc2ccccc12`, the cytotoxicity call is “inactive”.

With `COc1ccc(S(=O)(=O)N(C)C[C@@H]2OCCCC[C@H](C)Oc3ccc(NC(=O)C4CCCCC4)cc3C(=O)N([C@H](C)CO)C[C@@H]2C)cc1`, the cytotoxicity call is “inactive”.

As for `COc1ccc(CCNC(=O)[C@@H]2c3ccccc3C(=O)N(Cc3ccccc3OC)[C@H]2c2ccc(CO)cc2)cc1`, the cytotoxicity call was “inactive”.

For `C[C@@H]1CN([C@H](C)CO)C(=O)c2cc(NC(=O)Cn3cnnn3)ccc2O[C@H]1CN(C)Cc1ccc(C(=O)O)cc1`, the cytotoxicity call is “inactive”.

With `C[C@H](CO)N1C[C@H](C)[C@@H](CN(C)C(=O)Nc2ccc3c(c2)OCO3)Oc2ccc(NC(=O)CCN3CCOCC3)cc2CC1=O`, the cytotoxicity call is “inactive”.

For the compound `CN1C(=O)c2cc(NC(=O)Cc3cccs3)ccc2OC[C@@H]2O[C@@H](CC(=O)NCCCN3CCOCC3)CC[C@H]21`, the cytotoxicity call is “inactive”.

As for `Cc1ccc(S(=O)(=O)N(C)C[C@H]2OCCCC[C@H](C)Oc3ccc(NC(=O)NC4CCCCC4)cc3C(=O)N([C@@H](C)CO)C[C@@H]2C)cc1`, the cytotoxicity call was “inactive”.

Consider `C[C@@H]1CN([C@@H](C)CO)C(=O)c2cc(NC(=O)Nc3cccc4ccccc34)ccc2O[C@@H]1CN(C)Cc1ccccc1`, for which the cytotoxicity call was “active”.

Consider `C[C@@H]1CCCCO[C@H](CN(C)S(=O)(=O)c2ccc(Cl)cc2)[C@@H](C)CN([C@@H](C)CO)C(=O)c2cc(NS(=O)(=O)c3ccccc3)ccc2O1`, for which the cytotoxicity call is “inactive”.

Consider `O=C(C[C@H]1C[C@H]2c3cc(NC(=O)c4ccc5c(c4)OCO5)ccc3O[C@H]2[C@@H](CO)O1)NCc1cccnc1`, for which the cytotoxicity call was “inactive”.

Consider `CNC[C@@H]1OCCCC[C@H](C)Oc2ccc(NC(=O)Nc3ccc(C(F)(F)F)cc3)cc2C(=O)N([C@@H](C)CO)C[C@H]1C`, for which the cytotoxicity call was “inactive”.

`C[C@@H]1CN([C@H](C)CO)C(=O)c2cc(NC(=O)Nc3cccc4ccccc34)ccc2O[C@H]1CN(C)Cc1ccc(C(F)(F)F)cc1`: the cytotoxicity call is “inactive”.

`C[C@@H]1CN([C@@H](C)CO)C(=O)c2cc(NS(=O)(=O)c3ccc(Cl)cc3)ccc2O[C@@H](C)CCCCO[C@@H]1CN(C)Cc1ccc(C(F)(F)F)cc1`: the cytotoxicity call is “inactive”.

Regarding `O=C(N[C@@H](c1ccccc1)c1ccc2ccccc2n1)C1CCN(CCOc2ccc(Cl)cc2Cl)CC1`, the cytotoxicity call is “inactive”.

On to `Cc1ccc(S(=O)(=O)N(C)C[C@@H]2OCCCC[C@@H](C)Oc3ccc(NC(=O)Nc4ccc(C(F)(F)F)cc4)cc3C(=O)N([C@H](C)CO)C[C@H]2C)cc1`, for which the cytotoxicity call is “inactive”.

Take `CC[C@@H](C)n1ncn(-c2ccc(N3CCN(c4ccc(OC[C@H]5CO[C@](Cn6cncn6)(c6ccc(Cl)cc6Cl)O5)cc4)CC3)cc2)c1=O`: the cytotoxicity call was “active”.

On to `C[C@H](CO)N1C[C@H](C)[C@H](CN(C)S(=O)(=O)c2ccccc2F)Oc2ncc(C#Cc3cccnc3)cc2C1=O`, for which the cytotoxicity call was “inactive”.

Take `C[C@@H]1CCCCO[C@H](CN(C)C(=O)Nc2ccc(F)cc2)[C@@H](C)CN([C@@H](C)CO)C(=O)c2cc(NC(=O)Cc3ccccc3)ccc2O1`: the cytotoxicity call was “inactive”.

For `CCOC(=O)C(C)(C)Oc1ccc(Cl)cc1`, the cytotoxicity call was “inactive”.

In the case of `O=C(CCCCCCC(=O)Nc1ccccc1O)N/N=C/[C@H](O)[C@@H](O)[C@H](O)CO`, the cytotoxicity call is “inactive”.

On to `CNC(=O)c1ccc(Nc2ncc(C(F)(F)F)c(NCc3nccnc3N(C)S(C)(=O)=O)n2)cc1`, for which the cytotoxicity call is “active”.

Turning to `O=C(Nc1ccc(-c2nc3ccc(NC(=O)c4ccc(Cl)cc4)cc3[nH]2)cc1)c1ccc(Cl)cc1`, the cytotoxicity call was “active”.

As to `COc1ccc(NC(=O)N(C)C[C@@H]2OCCCC[C@H](C)Oc3ccc(NC(=O)Nc4ccccc4)cc3C(=O)N([C@@H](C)CO)C[C@@H]2C)cc1`, the cytotoxicity call is “inactive”.

For `C[C@@H]1CCCCO[C@@H](CN(C)CC2CC2)[C@H](C)CN([C@@H](C)CO)C(=O)c2cc(NC(=O)Nc3cccc4ccccc34)ccc2O1`, the cytotoxicity call was “inactive”.

As to `O=C(C[C@H]1CC[C@H]2[C@@H](COC[C@@H](O)CN2C(=O)Nc2ccc(Cl)c(Cl)c2)O1)NCc1ccncc1`, the cytotoxicity call was “inactive”.

Regarding `C[C@@H]1CN([C@H](C)CO)C(=O)Cc2cc(NC(=O)Cc3cn(C)c4ccccc34)ccc2O[C@H]1CN(C)Cc1ccc(C(=O)Nc2ccccc2N)cc1`, the cytotoxicity call was “inactive”.

In the case of `C[C@@H]1CN([C@@H](C)CO)C(=O)c2cc(NC(=O)Nc3ccc(F)cc3)ccc2O[C@@H](C)CCCCO[C@H]1CN(C)Cc1ccccc1`, the cytotoxicity call is “active”.

Consider `C[C@@H]1CN([C@@H](C)CO)S(=O)(=O)c2ccc(-c3ccccc3F)cc2O[C@H]1CN(C)S(C)(=O)=O`, for which the cytotoxicity call is “inactive”.

For `CN(C)CCCNC(=O)C[C@H]1C=C[C@H](NS(=O)(=O)c2ccccc2)[C@H](CO)O1`, the cytotoxicity call is “inactive”.

Turning to `C[C@@H]1CN([C@H](C)CO)C(=O)c2cccc(NC(=O)NC3CCCCC3)c2O[C@@H]1CN(C)S(C)(=O)=O`, the cytotoxicity call is “inactive”.

For `C[C@H]1CN([C@@H](C)CO)C(=O)c2cccc(NC(=O)c3ccc(-c4nccs4)cc3)c2O[C@H]1CN(C)S(=O)(=O)c1ccc(Cl)cc1`, the cytotoxicity call is “inactive”.

On to `NC(=O)c1ccc[n+](CC(=O)N2CCCCC2)c1`, for which the cytotoxicity call was “inactive”.

For the compound `OCCN1CCN(c2ncnc3c2ncn3[C@H]2CN(Cc3cccc(C(F)(F)F)c3)C[C@@H](CO)O2)CC1`, the cytotoxicity call is “inactive”.

`CN1CCN(C(=O)C[C@@H]2CC[C@H]3[C@H](COc4ccc(NC(=O)C5CCOCC5)cc4C(=O)N3C)O2)CC1`: the cytotoxicity call was “inactive”.

As for `CN1CCN(C(=O)C[C@H]2CC[C@H]3[C@@H](COC[C@H](O)CN3C(=O)C3CC3)O2)CC1`, the cytotoxicity call is “inactive”.

For `Cc1noc(C)c1S(=O)(=O)Nc1ccc2c(c1)C(=O)N([C@@H](C)CO)C[C@@H](C)[C@@H](CN(C)Cc1ccc(Oc3ccccc3)cc1)O2`, the cytotoxicity call is “inactive”.

On to `COc1ccc([Si](C)(C)[C@@H]2[C@@H](CCO)O[C@]3(C(=O)N(Cc4ccc(N5C(=O)c6cccc7cccc5c67)cc4)c4ccccc43)[C@H]2C)cc1`, for which the cytotoxicity call is “active”.

Take `C[C@H]1CCCCO[C@H](CN(C)C(=O)Nc2ccc(F)cc2)[C@@H](C)CN([C@@H](C)CO)C(=O)c2cc(NS(=O)(=O)c3cccs3)ccc2O1`: the cytotoxicity call is “inactive”.

`C[C@@H]1CN([C@H](C)CO)C(=O)Cc2cc(NC(=O)Nc3cccc4ccccc34)ccc2O[C@@H]1CN(C)Cc1ccccc1`: the cytotoxicity call is “active”.

Regarding `C[C@@H]1CN([C@@H](C)CO)C(=O)c2cc(NC(=O)Cn3cnnn3)ccc2O[C@H]1CN(C)Cc1ccc(C(F)(F)F)cc1`, the cytotoxicity call is “inactive”.

Consider `C[C@@H]1CN([C@H](C)CO)S(=O)(=O)c2ccc(C#Cc3ccncc3)cc2O[C@@H]1CN(C)C(=O)C1CCOCC1`, for which the cytotoxicity call was “active”.

For the compound `C[C@H]1CN([C@@H](C)CO)C(=O)c2cccc(NC(=O)c3cnccn3)c2O[C@H]1CN(C)Cc1ccccc1`, the cytotoxicity call was “inactive”.

For `C[C@H]1CCCCO[C@H](CN(C)Cc2ccc3c(c2)OCO3)[C@@H](C)CN([C@@H](C)CO)C(=O)c2cc(NS(=O)(=O)c3ccc(F)cc3)ccc2O1`, the cytotoxicity call is “inactive”.

As to `COc1ccccc1-c1ccc2c(c1)O[C@H](CN(C)CC1CCOCC1)[C@H](C)CN([C@@H](C)CO)S2(=O)=O`, the cytotoxicity call was “inactive”.

As to `C[C@@H]1CCCCO[C@@H](CN(C)S(=O)(=O)c2cccs2)[C@@H](C)CN([C@@H](C)CO)C(=O)c2cc(NC(=O)NC3CCCCC3)ccc2O1`, the cytotoxicity call is “inactive”.

For the compound `CC(C)NC(=O)N(C)C[C@@H]1Oc2ccc(NC(=O)Cn3cnnn3)cc2C(=O)N([C@H](C)CO)C[C@H]1C`, the cytotoxicity call was “inactive”.

On to `C[C@@H]1CN([C@H](C)CO)C(=O)CCCn2cc(nn2)CO[C@H]1CN(C)C(=O)Nc1cccc(C(F)(F)F)c1`, for which the cytotoxicity call was “inactive”.
